Inconclusive results are not listed. The source made the active and inactive calls. Calls follow the shape of the dose curve; as a rule, active = well fitted curve in the direction sought with a large enough effect; inconclusive = small, poorly fitted or top-dose-only effect, or another doubt; inactive = no such curve, though single readings can be large; an effect the other way counts as inactive or inconclusive.
Biological target: D(1A) dopamine receptor (Homo sapiens) (UniProt P21728)
Assay: HTS Assay for Allosteric Agonists of the Human D1 Dopamine Receptor: Primary Screen for Agonists (AID 488981)
Conditions: Inducible HEK293 T-REx D1 cells, calcium-flux fluorescence, 180 s kinetic; series mostly up to 41.8 µM
How it was run: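 Tetracycline-induced HEK293 Trex D1 cells with forced coupling to calcium, loaded with no-wash calcium dye; kinetic fluorescence read 180 s after compound addition for agonism, then a further 180 s after an EC20 dopamine challenge for potentiation.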

Sequence of D(1A) dopamine receptor (Homo sapiens) (P21728 whole entry, looked up): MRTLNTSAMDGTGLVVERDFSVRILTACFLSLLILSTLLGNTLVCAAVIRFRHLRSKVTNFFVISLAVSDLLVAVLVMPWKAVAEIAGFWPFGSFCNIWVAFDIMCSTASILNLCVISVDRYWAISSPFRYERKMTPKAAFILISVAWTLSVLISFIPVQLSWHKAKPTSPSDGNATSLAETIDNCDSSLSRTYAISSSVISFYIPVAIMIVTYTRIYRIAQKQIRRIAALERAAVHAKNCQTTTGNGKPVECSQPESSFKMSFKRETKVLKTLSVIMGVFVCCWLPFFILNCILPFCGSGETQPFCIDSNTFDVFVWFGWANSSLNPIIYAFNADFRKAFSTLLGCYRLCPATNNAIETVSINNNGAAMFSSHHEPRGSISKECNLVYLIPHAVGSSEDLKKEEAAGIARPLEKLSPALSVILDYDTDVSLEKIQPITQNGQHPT

SMILES | outcome
COc1ccc2cc([S+]([O-])Cc3ncc(C)c(OC)c3C)nc2c1 | inactive
O=c1[nH]c(=O)n([C@H]2C[C@@H](O)[C@@H](CO)O2)cc1C=CBr | inactive
CN[C@H](CC(C)C)C(=O)N[C@H]1C(=O)N[C@@H](CC(N)=O)C(=O)N[C@@H]2C(=O)N[C@H]3C(=O)N[C@H](C(=O)N[C@H](C(=O)O)c4cc(O)cc(O)c4-c4cc3ccc4O)[C@H](O)c3ccc(c(Cl)c3)Oc3cc2cc(c3O[C@@H]2O[C@H](CO)[C@@H](O)[C@H](O)[C@@H]2O[C@H]2C[C@](C)(N)[C@H](O)[C@H](C)O2)Oc2ccc(cc2Cl)[C@H]1O | inactive

Biological target: D(1A) dopamine receptor (Homo sapiens) (UniProt P21728)
Assay: HTS Assay for Allosteric Agonists of the Human D1 Dopamine Receptor: Primary Screen for Potentiators (AID 488982)
Conditions: HEK293 T-REx D1 inducible cells, calcium flux, kinetic fluorescence; series mostly up to 8.37 µM
From the text: Dopamine receptors (DARs) are involved in the etiology and/or therapy of a number of neuropsychiatric and endocrine disorders. For instance, all receptor-based antiparkinsonian drugs work via stimulating the […] DAR subtype whereas all FDA-approved antipsychotic agents are antagonists of this receptor. […] There are three different types of allosteric modulators that we are seeking, two of which will stimulate or augment receptor signaling, allosteric agonists and potentiators, while the third, allosteric antagonists, will attenuate receptor signaling. The present primary screening assay measures compound agonism by tracking calcium flux in a […], inducible Hek293 Trex D1 cell line.
Freshly passaged cells are plated in 1536 well black, clear bottom plates at a density of 4000 cells/well in 3 ul of complete media containing 1x tetracycline inducer. After an overnight incubation at 30 C in 5% CO2, cells are loaded with 2 ul of the no wash Calcium Assay Kit (ABD Bioquest) and incubated at room temperature for 30 to 90 minutes. A 10 cycle (1 second/cycle) baseline measurement is taken and then the FDSS online 1536 pintool delivers 23 nl of compound library (as well as dopamine controls) to the plate. The plate is measured for kinetically at 1 cycle/sec for 180 seconds and is considered to be the agonist portion of the assay (eg, compounds which activate a positive calcium response during this portion are flagged as potential agonists). Following the 180 second read, 1 ul of an EC20 of dopamine is delivered by an onboard pipette head. Measurements are taken kinetically for an additional 180 seconds.

SMILES | outcome
COc1ccc2cc([S+]([O-])Cc3ncc(C)c(OC)c3C)nc2c1 | inactive
O=c1[nH]c(=O)n([C@H]2C[C@@H](O)[C@@H](CO)O2)cc1C=CBr | inactive
CN[C@H](CC(C)C)C(=O)N[C@H]1C(=O)N[C@@H](CC(N)=O)C(=O)N[C@@H]2C(=O)N[C@H]3C(=O)N[C@H](C(=O)N[C@H](C(=O)O)c4cc(O)cc(O)c4-c4cc3ccc4O)[C@H](O)c3ccc(c(Cl)c3)Oc3cc2cc(c3O[C@@H]2O[C@H](CO)[C@@H](O)[C@H](O)[C@@H]2O[C@H]2C[C@](C)(N)[C@H](O)[C@H](C)O2)Oc2ccc(cc2Cl)[C@H]1O | inactive

From PubChem BioAssay (NCATS)
